# Target: CHRM2
# Experiment: pooled miR-30 sensor sort-seq; sequence = guide strand
# Conditions: shRNA
# Note: reference of the scale not given here.
row,Sequence,sensor-assay potency score (higher = more potent)
1,TTCTTTATCCTGCTCTTGCTGG,-0.363
2,TTCTTGTCCTTCTTTATCCTGC,-0.0112
3,TATTCTGCTTTTCATCTCCATT,-1.16
4,TTTTGTGGTCCGCTTGACTGGG,0.0688
5,TTAATGAGCACCATGACATTGT,-0.0449
6,TTTTGTGACACAGAAGTACCTG,0.758
7,TAGAAGGCTGCAATAGCCGTAC,-0.0525
8,TTAAAGGTCTTCTTGAAGGTGG,0.265
9,TTTGTGGTCCGCTTGACTGGGT,-0.403

# Target: CHRNA1
# Experiment: as above
# Conditions: shRNA
row,Sequence,sensor-assay potency score (higher = more potent)
1,TTTGTCTTGCTTTTCTCTGGAT,-0.428
2,TAACACGTTTGATAAGTGCGAG,-0.52
3,TTGCAACGTACTTCCACTCTGC,0.505
4,TTCTTAGTAGGTACAAAACTGA,-0.855
5,TTAGAACATCAGCAACTCCCTA,-0.4
6,TAGACAAATCTTCCTCTCCTGC,-0.927
7,TACTGCAGGAGCACTTTGGTGA,0.163
8,TATAACAGCAATGACAATGCAA,0.464
9,TAGGTCACGGAGTGCTTCCAGC,-1.17
10,TAGAACATCAGCAACTCCCTAG,0.223
11,TACTTCATCCACATTGATGAGC,-0.906
12,TACTGCTTCCTCTCTCTCCAAA,-0.987
13,TTGTCTTGCTTTTCTCTGGATG,-0.807
14,TAAGCAAAGAATACACTTCATT,-1.02
15,ATTGATGAGCTGTATCAGCTGC,0.306
16,TAGCTTTGCCACCAGACGGGTC,-1.08
17,TTTTTTAGTGATTAGTTTCATT,-0.783
18,TAGCAAAGTCACCATCTGCATT,-1.03
19,TTCATCCACATTGATGAGCTGT,-0.162
20,TAAGTATGGAATATAACACGTT,-0.0814
21,TAGCTTTTAAAGATGGCTGGAG,-0.126

# — the OligoGym collection
